# According to PubChem BioAssay (NCI):
# Compounds without any hit were thinned out: in the full panel of roughly 79,000, 15% have a hit. Unmarked numbers belong to inactive results. The source made the active and inactive calls. Cut-off read from the data, not from the text of the source: active = growth inhibition above about 70%; inactive = the rest. Where a SMILES comes first, the peptide text is derived from it. [ ]: non-standard residue; d: D form. The star is where a group is joined. ONb = O=[N+]([O-])c1ccc(CO*)cc1; AllylGly = C=CC[CH](N)C(=O)O; Boc = CC(C)(C)OC(=O)*
# How the values were obtained:
# [1] = NCI Yeast Anticancer Drug Screen. Data for the rad50 strain (AID 155);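 note: 0% = growth of vehicle-only cultures of the same strain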; conditions: S. cerevisiae rad50 strain growth inhibition; at 50.0 µM; active compounds read high
# How it was run: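 Vehicle-treated cultures provide the reference for the growth inhibition reported for compound-exposed, repair-deficient yeast.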
# [2] = NCI Yeast Anticancer Drug Screen. Data for the mec2-1 strain (AID 157); conditions: S. cerevisiae mec2-1 strain, at 50.0 µM, active compounds read high
# How it was run: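 Each compound was tested on mec2-1 yeast, a strain altered in DNA damage repair or cell cycle control. Growth inhibition is reported relative to vehicle.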
# [3] = NCI Yeast Anticancer Drug Screen. Data for the sgs1 mgt1 strain (AID 161);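 note: 0% = growth of cultures given vehicle only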; conditions: S. cerevisiae sgs1 mgt1 strain, at 50.0 µM, active compounds read high
# How it was run: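 Test agents were incubated with a DNA-repair-mutant yeast strain. Growth was then read and compared against vehicle-treated controls.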
# [4] = NCI Yeast Anticancer Drug Screen. Data for the cln2 rad14 strain (AID 165);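 note: 0% = growth equal to vehicle treated cultures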; conditions: S. cerevisiae cln2 rad14 strain, at 50.0 µM, active compounds read high
# How it was run: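 Test compounds were added to cln2 rad14 yeast cultures; inhibition of growth was then determined by comparison with vehicle treatment.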
# [5] = NCI Yeast Anticancer Drug Screen. Data for the bub3 strain (AID 167); conditions: S. cerevisiae bub3 mutant strain, at 50.0 µM, active compounds read high
# How it was run: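 Mutant yeast screening strain plus compound; vehicle-treated cultures serve as the 0% inhibition reference.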
# [6] = NCI Yeast Anticancer Drug Screen. Data for the mlh1 rad18 strain (AID 175); conditions: S. cerevisiae mlh1 rad18 strain growth inhibition; at 50.0 µM; active compounds read high
# How it was run: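 Inhibition values reflect reduced growth of mutant yeast versus vehicle-treated controls following compound exposure; the mutations affect DNA damage repair.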
SMILES,growth inhibition [1],growth inhibition [2],growth inhibition [3],growth inhibition [4],growth inhibition [5],growth inhibition [6]
C=CCC(NC(=O)OC(C)(C)C)C(=O)NC(CCC(=O)OCc1ccc([N+](=O)[O-])cc1)C(N)=O (stereo unspecified) (Boc-[AllylGly]-Glu(ONb)-NH2; configuration not given here),-7.75%,-36.7%,-20.1%,9.25%,-2.35%,-9.2%
CN(C)c1ccc(C(=Cc2ccccc2)c2ccc(N(C)C)cc2)cc1,-0.9%,18.3%,-2.8%,-63.6%,0.8%,5.5%
CCN(CC)CCCn1c(-c2ccccc2)ccc1-c1ccccc1,10.1%,-6%,8.1%,-16.4%,21.4%,18.4%
O=S(=O)(SC1=NCCN1)c1cccc2ccccc12,3%,3.5%,20.1%,30%,-3%,8.45%
COc1cc2c3c(c1)CCCN3CCC2,-40.6%,-17%,-20.5%,-4.95%,13.2%,-17.6%
CCOC(=O)CC(C)(O)c1ccccc1 (stereo unspecified),-12.2%,-0.55%,23.4%,-17.4%,12.3%,0.15%
CCCCCc1c(C)[nH]n(C(N)=NCCSCc2nc[nH]c2C)c1=O,31.5%,-0.8%,35%,22.4%,-22.5%,25.2%
Clc1nc(N2CCOCC2)c2[nH]cnc2n1,-5.9%,5.7%,3.9%,-6.1%,8.8%,6.25%
c1ccc2cc(-c3csc4ccccc34)ccc2c1,12.8%,-16.4%,17.1%,-8.05%,15.4%,9.15%
NC(=O)N/N=C1\CC2CCC1C2Cl (stereo unspecified),-0.05%,-1.35%,-5%,-0.45%,-13.7%,-14.8%
C=C1C(=O)OC2C1C(OC(=O)/C(C)=C/C)CC1(C)C(=O)CCC(=C)C21 (stereo unspecified),38.3%,47%,52.8%,44.1%,52.8%,63.6%
NCc1ccccc1,-2.5%,7.75%,-2.2%,-41.4%,-18.9%,-3.85%
O=C(NCc1cccc2ccccc12)Nc1ccccc1Cl,4.9%,36.1%,10.3%,-6.55%,27%,30%
COc1cc(/C=C/C(=O)OCCc2ccccc2)ccc1O,74.8% (active),82% (active),90.2% (active),89% (active),90.1% (active),61%
O=C(O)C1CCCN1Cc1ccc2c(c1)OCO2 (stereo unspecified),-5.1%,-19.6%,-34%,-3.5%,-40.8%,-36.8%
O=C(O)c1cccc(Cl)c1-c1c(Cl)cccc1C(=O)O,4.65%,-0.95%,17.8%,11.8%,17.3%,-8.45%
CC(=O)OC1COC(N2C(=O)C(=O)c3ccccc32)C(OC(C)=O)C1OC(C)=O (stereo unspecified),13.1%,19.4%,-1.5%,-22.4%,9.05%,19.1%
CCCCCCCCCCCCCCCCCCCOc1ccc(OCCCCCCCCCC)cc1,33.9%,-2.05%,24.6%,-10.4%,0.2%,7.15%
OC(COc1ccc2ccccc2c1)COc1ccc2ccccc2c1,-8.55%,-22.1%,-7.85%,-16.3%,-11.6%,-5.8%
ON(Cc1ccccc1)Cc1ccccc1,-3.95%,-26.9%,12.9%,12.8%,9.5%,-19.1%
O=C(CN1C(=O)NC(c2ccccc2)(c2ccccc2)C1=O)NCCN1CCOCC1,-1.65%,3.9%,-5.95%,-1.6%,-0.1%,26.1%

SMILES,growth inhibition [1],growth inhibition [2],growth inhibition [3],growth inhibition [4],growth inhibition [5],growth inhibition [6]
C/C(CC(N)=O)=C1\C(=O)NN(c2ccccc2)C1=O,23.1%,26.4%,48.2%,7.3%,40%,36.4%
Cc1ccc(N=C=S)cc1Cl,6.75%,9.65%,32.4%,6.55%,15.8%,27.9%
O=C(O)c1cc(=O)[nH]c2ccccc12,-10.1%,-5.7%,8%,-0.95%,1.7%,14.9%
OCc1ccccc1,37%,19.2%,0.1%,-14.7%,29.4%,26.1%
Cc1cc(C)c(CSc2cc(N)nc(N)c2N)c(C)c1,15.4%,9.3%,1.25%,5.9%,6.9%,48.2%
Cc1cc(C(=O)C=[N+]=[N-])c(CN2C(=O)c3ccccc3C2=O)c(=O)n1C,-0.8%,-9.55%,-3.4%,5.95%,-13.5%,1.4%
CC(=O)Oc1ccc(=O)[nH]c1,1.3%,-11.9%,2.2%,-18.4%,2.75%,-48%
C[S+]1Cc2nc3ccccc3n2C1c1c(F)cccc1F (stereo unspecified),4.65%,-19.2%,-1.75%,12.8%,-14.7%,2.35%
CCO[Si](CCCN)(OCC)OCC,-37.5%,-58.2%,-36.2%,0.95%,-22.1%,-33.8%
CC(=O)Oc1ccccc1C(=O)OC(=O)c1ccccc1OC(C)=O,5.3%,-10.2%,-1.7%,-9.85%,0%,6.75%
CN(CC1=C(O)C(=O)C(CN(C)Cc2c(O)ccc3ccccc23)=C(O)C1=O)Cc1c(O)ccc2ccccc12,30.7%,4.85%,34.1%,-1.25%,5.3%,28.9%
CCN(CC)C(=S)N/N=C/c1ccccn1,89.5% (active),92% (active),91% (active),89.2% (active),89.8% (active),90.3% (active)
O=c1[nH]nc(-c2ccccc2)c2c1[nH]c1ccccc12,-13.8%,-15.7%,-0.85%,-33.9%,-12.4%,-12.1%
NC(N)=NCCCCNCCCN=C(N)N,-23.2%,-42.8%,1.55%,3.35%,-16.4%,-15.7%
COc1ccc2c(c1OC)C(O)N1CCc3cc4c(cc3C1=C2C(=O)c1ccccc1)OCO4 (stereo unspecified),6.75%,14.2%,0.5%,-5.3%,28.1%,22.8%
CCc1nnc2n1N=C(c1ccc(-c3ccccc3)cc1)CS2,20.4%,28.3%,3.3%,5.05%,3.05%,26.1%
O=C(Cc1ccccc1)N(C(=O)c1ccccc1)c1ccccc1,8.9%,14.5%,10.8%,9.1%,24.1%,15.7%
CCc1nc(Nc2cccc(C)c2)c2cnn(-c3ccccc3)c2n1,-0.85%,-15.6%,-2.3%,-22.5%,-3.05%,-13.8%
CCO/C([O-])=C(\C=N\S(=O)(=O)c1ccc(C)cc1)[n+]1ccc(C)cc1,13.8%,14.7%,12.2%,-17.1%,-4.2%,6.45%
C/C(CC(O)(C(F)(F)F)C(F)(F)F)=N\O,-29.8%,-51.2%,-20.4%,-15.9%,-19.5%,-5.65%
